For 42 compounds, cytotoxicity call results are on record in the antibiotic and cytotoxicity screens of Wong et al. (2023).

Among all 39,000 compounds or so, about 1,500 (3.8%) were called active. The entries come from a sample that favours actives as a whole.

This assay concerns HSkMC (human skeletal muscle cells). Put plainly: cytotoxicity call (relative viability < 0.9). The note with it: 10 µM.
As for `C[C@H](CO)N1C[C@H](C)[C@H](CN(C)Cc2ccncc2)OCCCC[C@H](C)Oc2ccc(NC(=O)c3ccccc3)cc2C1=O`, the cytotoxicity call was “inactive”. In the case of `C[C@@H]1CN([C@@H](C)CO)C(=O)c2cc(NS(=O)(=O)c3ccc(Cl)cc3)ccc2O[C@H]1CN(C)Cc1ccc(C(F)(F)F)cc1` it was “inactive”; in that of `C[C@H](CO)N1C[C@H](C)[C@H](CN(C)S(=O)(=O)c2ccc(-n3cccn3)cc2)OCc2cn(nn2)CCCC1=O`, “inactive”.

For the compound `C[C@@H]1CCCCO[C@@H](CN(C)CC2CC2)[C@H](C)CN([C@H](C)CO)C(=O)c2cc(NC(=O)Cc3ccccc3)ccc2O1`, the cytotoxicity call was “inactive”. For `COc1ccc(S(=O)(=O)N(C)C[C@@H]2OCCCC[C@H](C)Oc3ccc(NC(=O)Nc4ccc(C(F)(F)F)cc4)cc3C(=O)N([C@@H](C)CO)C[C@H]2C)cc1` the value was “inactive”; for `C[C@H](CO)N1C[C@H](C)[C@@H](CN(C)C(=O)Nc2cccc3ccccc23)Oc2ccc(NC(=O)Nc3ccccc3)cc2C1=O`, “inactive”; for `C[C@@H]1CN([C@@H](C)CO)C(=O)c2cc(NC(=O)Cc3ccccc3)ccc2O[C@@H]1CN(C)C(=O)Nc1ccc(C(F)(F)F)cc1`, “inactive”. For `Cc1noc(C)c1S(=O)(=O)Nc1ccc2c(c1)C(=O)N([C@@H](C)CO)C[C@@H](C)[C@H](CN(C)C(=O)Nc1ccc(C(F)(F)F)cc1)OCCCC[C@H](C)O2` the value was “inactive”; for `C[C@H]1CN([C@@H](C)CO)C(=O)c2cc(NC(=O)Nc3ccc(C(F)(F)F)cc3)ccc2O[C@@H]1CN(C)Cc1ccc2c(c1)OCO2`, “active”; for `C[C@@H]1CN([C@@H](C)CO)C(=O)c2cc(NC(=O)Nc3ccc(C(F)(F)F)cc3)ccc2O[C@@H]1CN(C)S(=O)(=O)c1ccc(Cl)cc1`, “active”. For `O=C(O)Cc1nnc(-c2ccncc2)[nH]1` the value was “inactive”; for `CC(=O)N[C@H](Cc1ccc2ccccc2c1)C(=O)N[C@H](Cc1ccc(Cl)cc1)C(=O)N[C@H](Cc1cccnc1)C(=O)N[C@@H](CO)C(=O)N(C)[C@@H](Cc1ccc(O)cc1)C(=O)N[C@H](CC(N)=O)C(=O)N[C@@H](CC(C)C)C(=O)N[C@@H](CCCCNC(C)C)C(=O)N1CCC[C@H]1C(=O)N[C@H](C)C(N)=O`, “inactive”; for `COc1oc(C(=O)NC2CCCCC2)c(-c2ccc(Cl)cc2)c1S(=O)(=O)c1ccc2c(c1)OCCO2`, “inactive”. `C[C@H](CO)N1C[C@H](C)[C@@H](CN(C)Cc2ccc(C(F)(F)F)cc2)Oc2ccc(NS(=O)(=O)c3ccc(Cl)cc3)cc2C1=O`: the cytotoxicity call is “active”. For the compound `C[C@@H]1CN([C@@H](C)CO)C(=O)c2cc(NC(=O)Nc3cccc4ccccc34)ccc2O[C@@H](C)CCCCO[C@@H]1CN(C)Cc1ccc2c(c1)OCO2`, the cytotoxicity call is “inactive”. For `C[C@H](CO)N1C[C@H](C)[C@H](CN(C)Cc2ccc(-c3ccccc3)cc2)Oc2ccc(NC(=O)Nc3ccccc3)cc2CC1=O` the value was “inactive”; for `C[C@@H]1CN([C@H](C)CO)C(=O)Cc2cc(NC(=O)Nc3cccc4ccccc34)ccc2O[C@H]1CN(C)CC1CCCCC1`, “inactive”. As to `C[C@H](CO)N1C[C@H](C)[C@H](CN(C)Cc2ccc(C(F)(F)F)cc2)Oc2ccc(NC(=O)Nc3ccc4c(c3)OCO4)cc2C1=O`, the cytotoxicity call is “inactive”.

Regarding `C[C@@H]1CCCCO[C@@H](CN(C)Cc2ccc(C(F)(F)F)cc2)[C@H](C)CN([C@H](C)CO)C(=O)c2cc(NC(=O)NC3CCCCC3)ccc2O1`, the cytotoxicity call is “inactive”. In the case of `C[C@@H]1CCCCO[C@@H](CN(C)C(=O)Cc2ccccc2)[C@H](C)CN([C@@H](C)CO)C(=O)c2cc(NC(=O)C3CCCCC3)ccc2O1` it was “inactive”; in that of `C[C@H](CO)N1C[C@H](C)[C@H](CN(C)C(=O)Nc2ccc3c(c2)OCO3)OCCCC[C@H](C)Oc2ccc(NC(=O)CCCCCC(=O)Nc3ccccc3N)cc2C1=O`, “inactive”; in that of `Cc1noc(C)c1S(=O)(=O)N(C)C[C@H]1Oc2ccc(NC(=O)C3CC3)cc2CC(=O)N([C@H](C)CO)C[C@H]1C`, “inactive”. In the case of `Cc1ccc(S(=O)(=O)Nc2ccc3c(c2)CC(=O)N([C@@H](C)CO)C[C@H](C)[C@@H](CN(C)Cc2ccc(C(F)(F)F)cc2)O3)cc1` it was “active”. In the case of `Nc1ccc(S(N)(=O)=O)cc1` it was “inactive”.

As to `C[C@@H]1CCCCO[C@H](CN(C)Cc2ccc3c(c2)OCO3)[C@H](C)CN([C@H](C)CO)C(=O)c2cc(NC(=O)Nc3ccccc3)ccc2O1`, the cytotoxicity call was “inactive”.

For the compound `COc1ccc(CN(C)C[C@@H]2OCCCC[C@@H](C)Oc3ccc(NC(=O)Nc4c(C)noc4C)cc3C(=O)N([C@H](C)CO)C[C@@H]2C)cc1`, the cytotoxicity call was “inactive”. In the case of `COc1ccc(-c2oc3c(CC=C(C)C)c(O[C@@H]4O[C@H](CO)[C@@H](O)[C@H](O)[C@H]4O)cc(O)c3c(=O)c2O[C@@H]2O[C@@H](C)[C@H](O)[C@@H](O)[C@H]2O)cc1` it was “active”; in that of `CC(C)CC#Cc1ccc2c(c1)O[C@H](CN(C)C(=O)c1ccncc1)[C@H](C)CN([C@@H](C)CO)S2(=O)=O`, “inactive”; in that of `COc1ccc(NC(=O)N(C)C[C@H]2Oc3c(NC(=O)Nc4ccc(C(F)(F)F)cc4)cccc3C(=O)N([C@H](C)CO)C[C@@H]2C)cc1`, “inactive”. In the case of `COc1ccc2c3c([nH]c2c1)[C@H](CO)N(C[C@]13CCN(CC1)CC1CCCC1)C(=O)CN1CCOCC1` it was “inactive”; in that of `C[C@@H]1CN([C@@H](C)CO)C(=O)c2cccc(NC(=O)Nc3ccc(F)cc3)c2O[C@@H]1CN(C)Cc1ccc(-c2ccccc2)cc1`, “active”. `C[C@@H]1CN([C@@H](C)CO)C(=O)Cc2cc(NS(=O)(=O)c3ccc(Cl)cc3)ccc2O[C@H]1CN(C)Cc1ccc(C(F)(F)F)cc1`: the cytotoxicity call was “inactive”. For `COc1ccc(S(=O)(=O)Nc2ccc3c(c2)C(=O)N([C@@H](C)CO)C[C@@H](C)[C@@H](CN(C)Cc2ccc(C(F)(F)F)cc2)OCCCC[C@H](C)O3)cc1` the value was “inactive”. Turning to `COc1ccc(S(=O)(=O)N(C)C[C@@H]2Oc3c(NS(=O)(=O)c4ccc(C)cc4)cccc3C(=O)N([C@@H](C)CO)C[C@H]2C)cc1`, the cytotoxicity call was “inactive”. In the case of `C[C@H](CO)N1C[C@H](C)[C@H](CN(C)S(=O)(=O)c2cccc(F)c2)Oc2cc(Br)ccc2S1(=O)=O` it was “inactive”; in that of `C[C@@H]1CCCCO[C@H](CN(C)Cc2ccc(Cl)c(Cl)c2)[C@@H](C)CN([C@H](C)CO)C(=O)c2cc(NC(=O)c3ccncc3)ccc2O1`, “inactive”; in that of `O=C(C[C@@H]1C[C@H]2c3cc(NC(=O)NC4CCCC4)ccc3O[C@H]2[C@H](CO)O1)NCc1ccc2c(c1)OCO2`, “inactive”. Turning to `C[C@H](CO)N1C[C@H](C)[C@@H](CN(C)C(=O)Nc2ccc(F)cc2)OCCCC[C@H](C)Oc2ccc(NS(=O)(=O)c3ccc(F)cc3)cc2C1=O`, the cytotoxicity call was “inactive”.

As to `C[C@H](CO)N1C[C@H](C)[C@H](CN(C)Cc2ccc(-c3ccccc3)cc2)OCc2ccccc2-c2c(n(C)c3ccccc23)C1=O`, the cytotoxicity call is “active”. In the case of `C[C@@H]1CN([C@H](C)CO)C(=O)Cc2cc(NC(=O)Nc3ccc(C(F)(F)F)cc3)ccc2O[C@@H]1CN(C)Cc1ccc(C(=O)O)cc1` it was “inactive”; in that of `O=C(Nc1ccc([N+](=O)[O-])cc1Cl)c1cc(Cl)ccc1O`, “active”. For `Cc1ccc(S(=O)(=O)N(C)C[C@H]2OCCCC[C@H](C)Oc3ccc(NC(=O)Nc4ccc(F)cc4)cc3C(=O)N([C@H](C)CO)C[C@@H]2C)cc1` the value was “inactive”.
